Screens as filed in PubChem.
Shiga inhibitor = blocks Shiga toxin action in Vero cells. Vero cells, Shiga toxin protein synthesis inhibition reporter. inhibition, % at 38.7 µM. hit rate 9.2% among 290,000; in the data active = inhibition mostly above about 28%, no sharp cut-off; inactive = mostly below about 43%
AmpC inh no detg = inhibitors of E. coli AmpC beta-lactamase without detergent; P00811; AmpC nitrocefin hydrolysis, absorbance 480 nm, 0.0001% Triton; Potency, µM (top dose mostly 57.1 µM), usual class: inhibitors; hit rate 0.52% among 330,000; AID 485341; note: nearly all actives have a fitted effect of over 20% in size
Target sequence (P00811 whole entry, looked up): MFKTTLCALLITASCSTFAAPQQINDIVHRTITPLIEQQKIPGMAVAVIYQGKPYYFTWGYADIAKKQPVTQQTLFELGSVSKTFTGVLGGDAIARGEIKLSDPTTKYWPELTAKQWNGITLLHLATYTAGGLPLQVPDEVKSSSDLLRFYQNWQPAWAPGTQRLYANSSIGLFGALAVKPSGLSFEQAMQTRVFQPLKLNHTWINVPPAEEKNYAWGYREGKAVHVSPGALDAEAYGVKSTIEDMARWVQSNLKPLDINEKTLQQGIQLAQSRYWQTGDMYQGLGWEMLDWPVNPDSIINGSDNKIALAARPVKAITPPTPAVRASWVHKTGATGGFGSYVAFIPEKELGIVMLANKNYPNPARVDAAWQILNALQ
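AmpC (5.3 nM in the dispensed reagent) in 20 mM phosphate pH 7.0 with 0.01% (detergent screen) or 0.0001% Triton X-100 was preincubated with compounds for 15 min at room temperature. Nitrocefin was then added from an 800 uM solution, and hydrolysis was followed at 480 nm.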
CHX counter = counter-screen hit for Shiga toxin inhibitors, cycloheximide | hit rate 12% among 300,000 | cell reporter, cycloheximide protein synthesis inhibition counterscreen | max response, % | AID 2314; in the data active = max response mostly above about 13%, no sharp cut-off; inactive = mostly below about 14%; note: read at 38.3 µM for the half of the compounds with a filed dose
NS1 inh = influenza NS1 inhibition; AID 2326; Potency, µM (top dose mostly 46.1 µM); hit rate 0.4% among 270,000; calls by dose curve; note: actives are rising curves; nearly all actives have a fitted effect of over 50% in size
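Recovery from NS1-induced slow growth read by OD600 in budding yeast switched to galactose assay medium (pH 6.0, -URA) at 1:100 dilution. Compound 23 nl per well; the matching strain lacking NS1 serves as control.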
AmpC inh detg = inhibitors of E. coli AmpC beta-lactamase with detergent; AmpC hydrolysis of nitrocefin, absorbance 480 nm, 0.01% Triton; AID 485294; Potency, µM (top dose mostly 114 µM), hits mostly inhibitors; hit rate 0.041% among 370,000; note: nearly all actives have a fitted effect of over 25% in size
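20 mM phosphate pH 7.0 + 0.01% (detergent screen) or 0.0001% Triton X-100; 5.3 nM AmpC reagent; cpd preinc 15 min RT; nitrocefin (800 uM stock) to start; A480 q20 s × 4 min; Activity was normalised to no-enzyme and no-compound control wells.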
Numbers stand for hits; n = inactive; u = inconclusive; x = no result given; + = active, no number; ! = not confirmed by another sample; [ ] = remark or other dose. Only a selection was taken, and hits are over-represented in it overall. Unless noted, calls come from the whole dose curve; as a rule, active = well fitted curve in the direction sought with a large enough effect; inconclusive = small, poorly fitted or top-dose-only effect, or another doubt; inactive = no such curve, though single readings can be large; an effect the other way counts as inactive or inconclusive.

SMILES	Shiga inhibitor	AmpC inh no detg	CHX counter	NS1 inh	AmpC inh detg
Cc1ccc(S(=O)(=O)C2C(=O)N(C)C3(C)CC2c2ccccc2O3)cc1C (stereo not drawn)	n	n	n	n	n
Cc1nc(NC(=O)c2cc3ccccc3o2)ccc1Br	n	n	n	n	u
Cn1nnnc1SCC(=O)Nc1ccc(Oc2ccccc2)cc1	n	n	8.9	n	n
CCc1nonc1NC(=O)c1oc2ccccc2c1C	n	n	36.3	n	n
O=C(CCc1ccccc1)NNC(=O)c1ccncc1	x	n	x	x	x
Cc1nc(SCc2ccccc2C)n[nH]1	+	n	19	n	n
Cc1ccc(C(=O)n2nc(-c3ccccc3)nc2NCc2ccco2)cc1	n	n	19	n	n
CCCn1nnc(NC(=O)COc2ccccc2Cl)n1	61.9	n	24.3	n	u
C(=C/c1nccc2c1[nH]c1ccccc12)/c1ccc2c(c1)OCO2	39.6	n	n	n	n
O=c1c2ccccc2c(C=Nc2cccc(S(=O)(=O)NCc3ccco3)c2)c(O)n1-c1ccc(Cl)cn1	50.7	n	43.8	n	u
Cc1ccc(/C=N/NC(=O)c2cccnc2)s1	58	n	18	n	n
CCN(CC(=O)Nc1ccccc1OC)C(=O)c1cc(S(=O)(=O)N2CCCCCC2)ccc1OC	x	n	x	x	u
CCOC(=O)/C(C#N)=C\C=C1C=CN(C)C=C1	63	n	35	n	u
CC1=NN(c2ccccc2)C(=O)/C1=C/C=C/C=C/N(C)C	n	n	n	x	u
Nc1ccc(N)cc1	95	x	35	x	x
Cc1cc(NS(=O)(=O)c2ccc(NC(=O)/C=C/c3ccc(Br)cc3)cc2)no1	n	n	n	n	n
NC(=O)c1ccccc1NS(=O)(=O)Cc1ccccc1	n	n	n	n	u
CN(C)S(=O)(=O)c1cccc(-c2cn3cc(Cl)ccc3n2)c1	n	n	28	n	n
CC(C)c1ccc(NC(=S)NN2CCN(C)CC2)cc1	n	n[2.29 µM]	n	n	n
O=C(C1CCC1)N1CCCc2cc(S(=O)(=O)N3CCN(c4ccccc4)CC3)ccc21	n	n	n	u	n
CCn1ncc(C2=NOC(C(=O)Nc3cccnc3)C2)c1C (stereo not drawn)	n	n	19.2	n	n
O=C(CSc1nnc(-c2cccs2)o1)N1CCOCC1	n	n	n	n	n
CC(=O)NC(Cc1ccccc1)c1ccc2c(c1)OCCCO2 (stereo not drawn)	+	n	n	n	n
COc1ccc(COC(=O)N/N=C(\C)CC(=O)Nc2ccc(Cl)cn2)cc1	n	n	n	n	n
Nc1ccc2nc(NC(=O)C3CCCCC3)sc2c1	103.9	n	56.9	n	n
SMILES	Shiga inhibitor	AmpC inh no detg	CHX counter	NS1 inh	AmpC inh detg
CCOc1ccccc1-c1ccc(C(=O)O)s1	+	x	44	x	x
COc1cccc(CNC(=O)Cn2c(C)c3cnn(-c4ccccc4)c(=O)c3c2C)c1	x	x	x	x	n
COC(=O)CC(=O)CSc1nc2c(cc1C#N)CCCCC2	105.0	n	46.3	n	n
Cc1ccc2c(=O)cc(C(=O)Nc3c(C(=O)c4ccccc4)oc4ccccc34)oc2c1	x	x	x	x	n
Nn1c(-c2cccs2)nc2sc3c(c2c1=O)CCCC3	108	n	35	n	n
CCCN(C(=S)Nc1ccccc1)C1CCS(=O)(=O)C1 (stereo not drawn)	n	n	n	n	n
Cc1cc(=O)[nH]c(N/N=C/c2sccc2C)n1	80.9	n	47.4	n	n
Cc1ccc(C(=O)CSc2nnc3ccccn23)c(C)c1	n	n	27	n	n
O=C(c1ccco1)N1CCN(c2cc(=O)n(-c3ccc(Cl)cc3)c(=O)[nH]2)CC1	n	45µM	n	n	u
Cc1cc(Nc2ccc3c(c2)OCCO3)c2ccccc2n1	n	n	n	n	u
COc1ccc(C(=O)NNC(=O)C2CC=CCC2)cc1 (stereo not drawn)	43.2	n	25.5	n	n
COc1cc(OC)cc(-c2nc3ccccc3c(=O)n2OC(=O)c2ccc(Br)cc2)c1	n	n	n	n	n
Cc1cccc(NC(=O)Nc2ccc(S(N)(=O)=O)cc2)c1	n	n	n	n	n
O=C(N/N=C/c1cccs1)c1n[nH]c2c1CCC2	45.0	n	33.4	n	u
Cn1cc(S(=O)(=O)c2ccc(Cl)cc2)c(=O)c2cc(F)c(N3CCCC3)cc21	x	x	x	x	n
Cc1ccc(OCCn2ccnc2)c(C)c1	n	n	n	n	n
Cc1cc(C)cc(OCc2cc(=O)n3c4c(sc3n2)CCCC4)c1	x	x	x	x	n
CCc1cccc(NC(=O)c2ccc(Cn3nc(C)cc3C)o2)c1	n	n	n	n	n
Fc1ccc2nc(Nc3nc4c(F)cccc4s3)sc2c1	42	n	45	n	u
COc1ccccc1N1CCN(/N=C/C=C/c2ccccc2[N+](=O)[O-])CC1	67	n	n	n	n
Cc1c(C(=O)N2CCN(c3ccccc3)CC2)oc2c(Cl)cccc12	x	n	x	x	n
O=C(Nc1ccc(N2CCN(Cc3ccccc3)CC2)cc1)c1ccco1	65	n	13	n	n
COc1cccc(NC(=O)Nc2nccc(C)n2)c1	72	n	38	n	n
COc1cc(/C=C(\NC(=O)c2cc(OC)c(OC)c(OC)c2)C(=O)NC(C(=O)O)c2ccccc2)cc(OC)c1OC (stereo not drawn)	n	n	n	n	n
O=C(NCCN1C(=O)S/C(=C\c2cccs2)C1=O)c1ccco1	n	n	46	n	n
SMILES	Shiga inhibitor	AmpC inh no detg	CHX counter	NS1 inh	AmpC inh detg
CC(C)Cc1nnc(NC(=O)Cc2ccc([N+](=O)[O-])cc2)s1	n	n	n	n	n
O=C(c1ccco1)N1CCN(c2nc3c(Cl)cccc3s2)CC1	x	x	x	x	n
Cc1cc(C(=O)CSc2nncn2C)c(C)n1-c1ccccc1	58.5	n	34.1	x	n
CCn1c(NCc2ccccc2Cl)nc2ccccc21	24.4	n	n	n	n
COc1ccc(-c2oc3ncn4nc(-c5cccc(C)c5)nc4c3c2-c2ccc(OC)cc2)cc1	x	x	x	x	n
N/C(=N\OC(=O)COc1ccccc1)c1cccnc1	n	n	n	n	n
CCOC(=O)CSc1nc2ccc(C)cc2cc1C#N	80	n	59	n	n
Cc1ccccc1C(=O)Nc1cccc(C(=O)N/N=C/c2ccc3c(c2)OCO3)c1	55	n	20	n	n
CN1C=CC(=C2C(=O)c3ccccc3C2=O)C=C1	n	n	37.9	n	n
CC(C)Cc1cc(C(=O)Nc2c(F)cc(F)cc2Br)no1	36.8	u	n	n	u
COc1cccc(-c2nc3ccccc3s2)c1O	n	n	27	n	n
CC(NC(=O)CCCC1=NS(=O)(=O)c2ccccc2N1)c1ccccc1 (stereo not drawn)	x	x	x	x	n
O=C(NCc1cccs1)C1CCN(S(=O)(=O)c2ccc(Br)s2)CC1	n	n	n	n	u
c1ccc(CN2CC[C@@H](CNc3ncnc4ccccc34)C2)cc1	x	x	x	n	x
